Laboratory results reported in the supplement of paper PMC4022240.
± gives the standard deviation.

T1: HaloTag-ATRX ADD domain (163-292)
T1 chain: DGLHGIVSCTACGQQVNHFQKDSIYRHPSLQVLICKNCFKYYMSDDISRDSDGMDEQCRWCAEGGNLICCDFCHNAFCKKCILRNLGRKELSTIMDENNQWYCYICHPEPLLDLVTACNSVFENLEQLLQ

B1: Unmod H2A variant I L E L A G N A A R D N K (peptide)
chain: ILELAGNAARDNK
B2: Unmod H2A variant L A A V L E Y L T A E I L (peptide)
chain: LAAVLEYLTAEIL
B3: Unmod H2A variant L Q L A I R N D E E L N K (peptide)
chain: LQLAIRNDEELNK
B4: Unmod H2A variant I L E L A G N A S R D N K (peptide)
chain: ILELAGNASRDNK
B5: Unmod H2A variant Y L T A E I L E L A G N A (peptide)
chain: YLTAEILELAGNA
B6: Unmod H2A variant M A A V L E Y L T A E I L (peptide)
chain: MAAVLEYLTAEIL
B7: Unmod H2A variant G N A S R D N K K T R I I (peptide)
chain: GNASRDNKKTRII
B8: Unmod H2A variant G A G A P V Y M A A V L E (peptide)
chain: GAGAPVYMAAVLE
B9: Unmod H2A variant D N K K T R I I P R H L Q (peptide)
chain: DNKKTRIIPRHLQ
B10: Unmod H2A variant G N A A R D N K K T R I I (peptide)
chain: GNAARDNKKTRII

Target: T1, HaloTag-ATRX ADD domain (163-292)
Assay: peptide microarray binding signal (635 nm), min-max normalized on array (fraction of array maximum); higher = stronger binding
Conditions: peptide region: Unmod H2A variant; binder concentration: 50 nM
In short: (§1)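 Arrays carried histone 13-mer peptide–cellulose conjugates printed in triplicate on nitrocellulose alongside a Cy3 tracer. After overnight blocking at 4°C, they were incubated for 1 h at 4°C with biotin-labelled HaloTag reader fusions (10 nM to 1 μM) plus streptavidin-Alexa Fluor 647, or with rabbit histone antibodies (1:10,000 to 1:2,000) plus anti-rabbit Alexa 647. Scanning on an Axon GenePix 4000B used 635 nm for signal and 532 nm for misprints. The binding signal reported is each triplicate's mean spot intensity after per-library min-max scaling.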

Binder	peptide microarray binding signal
B1	0.048 ± 0.0046
B2	0.0089 ± 0.00038
B3	0.0213 ± 0.0039
B4	0.0191 ± 0.0013
B5	0.0171 ± 0.0047
B6	0.0107 ± 0.00027
B7	0.0142 ± 0.00075
B8	0.0137 ± 0.00082
B9	0.0223 ± 0.0044
B10	0.0155 ± 0.0014

Same assay, conditions: peptide region: Unmod H2A variant; binder concentration: 500 nM

Binder	peptide microarray binding signal
B1	0.0752 ± 0.011
B2	0.00462 ± 0.00017
B3	0.0279 ± 0.0038
B4	0.04029 ± 0.00036
B5	0.00443 ± 0.0022
B6	0.00667 ± 0.00052
B7	0.00895 ± 0.0037
B8	0.0173 ± 0.0023
B9	0.0112 ± 0.0059
B10	0.0214 ± 0.0004

target: HaloTag-ING2 PHD (mouse Ing2 200-280); assay: as above; conditions: peptide region: Unmod H2A variant; binder concentration: 10 nM
In short: as §1

Binder	peptide microarray binding signal
B1	0.0242 ± 0.0025
B2	0.00215 ± 4.5e-05
B3	0.005968 ± 4.9e-05
B4	0.00734 ± 0.00031
B5	0.00203 ± 0.00013
B6	0.00173 ± 2.1e-05
B7	0.0031 ± 0.00011
B8	0.0083 ± 0.0011
B9	0.00245 ± 9.1e-05
B10	0.003223 ± 1.8e-05

same assay, conditions: peptide region: Unmod H2A variant; binder concentration: 100 nM

Binder	peptide microarray binding signal
B1	0.0721 ± 0.0091
B2	0.00184 ± 0.00015
B3	0.03182 ± 0.00024
B4	0.0487 ± 0.0018
B5	0.00149 ± 4.1e-05
B6	0.000992 ± 2.8e-05
B7	0.00673 ± 0.00046
B8	0.0205 ± 0.0014
B9	0.0078 ± 0.0012
B10	0.0051 ± 0.00053

target: anti-H3K4me3 antibody ab8580; assay: as above; conditions: peptide region: Unmod H2A variant; binder concentration: 1:2,000 dilution
In short: as §1

Binder	peptide microarray binding signal
B1	0.0104 ± 0.0051
B2	0.00238 ± 0.0001
B3	0.0182 ± 0.0049
B4	0.0164 ± 0.0026
B5	0.000717 ± 0.00017
B6	0.00829 ± 0.0044
B7	0.000396 ± 2.5e-05
B8	0.00425 ± 0.00061
B9	0.000472 ± 9.6e-05
B10	0.00162 ± 0.0002

same assay, conditions: peptide region: Unmod H2A variant; binder concentration: 1:10,000 dilution

Binder	peptide microarray binding signal
B1	0.015 ± 0.0031
B2	0.000913 ± 1.6e-05
B3	0.00422 ± 0.00051
B4	0.00354 ± 0.00017
B5	0.00126
B6	0.00217 ± 3.9e-05
B7	0.0012 ± 4.3e-05
B8	0.0016 ± 0.00012
B9	0.00183 ± 0.00033
B10	0.000799 ± 8.3e-06

target: anti-H3K9me3 antibody ab8898; assay: as above; conditions: peptide region: Unmod H2A variant; binder concentration: 1:2,000 dilution
In short: as §1

Binder	peptide microarray binding signal
B1	0.00921 ± 0.0019
B2	0.0003775 ± 3.7e-06
B3	0.00439 ± 0.00042
B4	0.00523 ± 0.00098
B5	0.000664 ± 3.6e-05
B6	0.000529 ± 1.3e-05
B7	0.000272 ± 4.9e-06
B8	0.000846 ± 4.3e-05
B9	0.000317 ± 2.5e-05
B10	0.000362 ± 6.3e-06

same assay, conditions: peptide region: Unmod H2A variant; binder concentration: 1:10,000 dilution

Binder	peptide microarray binding signal
B1	0.0132 ± 0.0022
B2	0.00075 ± 7.9e-06
B3	0.00588 ± 0.00021
B4	0.00536 ± 0.0001
B5	0.00196 ± 0.00018
B6	0.00075 ± 1.6e-05
B7	0.00075 ± 7.9e-06
B8	0.00144 ± 3.7e-05
B9	0.000923 ± 7.7e-05
B10	0.000577 ± 6.2e-06
